# Results: publication PMC13494018
# B1: design_621_7e0052dc-ae49-49a0-b99f-9f3ee649cc2f_1478_dldesign_0_cycle1_af2pred (protein)
# chain: AQALLDGVKRSSELAKEAEKYDPEAGKKILEVRTKGSAEASAVAVAGGTDAAVAAIAEKAAEEAKKLYEEAKKRAEERERE
# B2: design_621_7e0052dc-ae49-49a0-b99f-9f3ee649cc2f_1483_dldesign_0_cycle1_af2pred (protein)
# chain: AEAERLLAEARAAVAKGRAAGLAAAEAGLGAALEAARAMDAEARALAAAAEAAGHPEVAEEIRRAAGAAINEVLARASQVALAKAA
# B3: design_621_7e0052dc-ae49-49a0-b99f-9f3ee649cc2f_1508_dldesign_0_cycle1_af2pred (protein)
# chain: AKEEEEEAKKKAESVKKMVEVAKALAEYAKKSTDPQVAKIAANAAIGLANNAIEVGKKYPEAEPYAKEAEKVKEEAKKVIEEK
# B4: design_621_7e0052dc-ae49-49a0-b99f-9f3ee649cc2f_1562_dldesign_0_cycle1_af2pred (protein)
# chain: EEKKEEARERGEELVKEAEELAEKAAATSALAAMEAAEYALEVQQEIVELYSEAGDEEGLEEFSARVNKIVAYLQKAALEAQKAEA
# B5: design_621_7e0052dc-ae49-49a0-b99f-9f3ee649cc2f_1640_dldesign_0_cycle1_af2pred (protein)
# chain: GKKEEADKLVEEGNKLFEEAEALAKEGKVAEGSSKLIEGIKLYAEAAKLYREVDPAKADELYATAHAKSAKVNKLLLAAAR
# B6: design_621_7e0052dc-ae49-49a0-b99f-9f3ee649cc2f_1792_dldesign_0_cycle1_af2pred (protein)
# chain: EEAARQALLEAVTKTAIDLIKKADEAAKTDPAQAELYAYQAASLIASVLHQDPEKGKEVLEIAKKSAFGELITKKTEEMLKKIDAA
# B7: design_621_7e0052dc-ae49-49a0-b99f-9f3ee649cc2f_1809_dldesign_0_cycle1_af2pred (protein)
# chain: GAELVRRTIEASARTARRAVEEARERAKTPEEVEAAAESARRILQVAVDIGANYPEVAGEAEELAAEVGEEAERTLEEARKEY
# B8: design_621_7e0052dc-ae49-49a0-b99f-9f3ee649cc2f_1898_dldesign_0_cycle1_af2pred (protein)
# chain: ALAEAQRRAERLEREVEEAERRIEEHADDAERLEELAERLERLAHEALRLAATAPNEVAQRAVEIAERAARAAERARATAERLR
# B9: design_621_7e0052dc-ae49-49a0-b99f-9f3ee649cc2f_1985_dldesign_0_cycle1_af2pred (protein)
# chain: MAEEAEKLKKEAEKEFEKLKAEAKKYAAANGAKGQLAYQAVVGTGRSALDSLEALADDPERAKKTVEQLLAVAKDLVKSAAA
# B10: design_621_7e0052dc-ae49-49a0-b99f-9f3ee649cc2f_2068_dldesign_0_cycle1_af2pred (protein)
# chain: DETLKKAKEALKKAAKAAKKIGDEEIAKKVEEALKLLTPESAELALAMAEALLASLKTADGKENAAKIATALRSGVANVAAA
# B11: design_621_7e0052dc-ae49-49a0-b99f-9f3ee649cc2f_2237_dldesign_0_cycle1_af2pred (protein)
# chain: MREEINRRMVELSGRINALFPYAQQDPEVNALLGKALGDLLEAHATPDPEEAAELVERAEEYVEAAEARAAALAA
# B12: design_621_7e0052dc-ae49-49a0-b99f-9f3ee649cc2f_2346_dldesign_0_cycle1_af2pred (protein)
# chain: AEVAEIAKKTAEEVKKLIEAGAPAEEAAAVLNAGIAAVIKAAKAAGPASAADLGKAMDIFKETAELIVAYERERAAEAA
# B13: design_621_7e0052dc-ae49-49a0-b99f-9f3ee649cc2f_2349_dldesign_0_cycle1_af2pred (protein)
# chain: GEQALQIARAAYVSAKNLLKDAEATENLEDAEKLAELAEAMAKQALEVAKAAAAQSAEAVEYAKKAKEYAEEAKKLVEEKKKA
# B14: design_621_7e0052dc-ae49-49a0-b99f-9f3ee649cc2f_2499_dldesign_0_cycle1_af2pred (protein)
# chain: AAAQQTFQNFLGYATLAAAYLATVDPAAAEELMALAAKARADPEKAKEYFAKAKELLTKHLDKLAAYSPEAGQAAQNAIDAANTLL
# B15: design_622_fcc41892-afde-4fb9-b6e8-b664fffd6a75_7_dldesign_0_cycle1_af2pred (protein)
# chain: NEHLKEAAKHLEKAIEADAETALQLAQEALSHLLAALREASPEVRPLVEEAISHVTQALVYLSEGGETVEKGREELKKALEHAEKAAA
# B16: design_622_fcc41892-afde-4fb9-b6e8-b664fffd6a75_148_dldesign_0_cycle1_af2pred (protein)
# chain: GAAEEAAKVAAKGKALTDQAAAGDLETANALLGEALALLEEVARTGSPEAVAAAQAAVAALSKVVLAKAAA
# B17: design_622_fcc41892-afde-4fb9-b6e8-b664fffd6a75_169_dldesign_0_cycle1_af2pred (protein)
# chain: AQRETIKNGILAMMRALALALDDPEKREEMIEALAGIAAQLPKEEGVRVIKEAAKEVAAKYPEKAEEILEAGERAVELAKKLS
# B18: design_622_fcc41892-afde-4fb9-b6e8-b664fffd6a75_178_dldesign_0_cycle1_af2pred (protein)
# chain: AAAAKAAAAAAAKAQTAEARALVEEAERLAETDPELAIEVARRAIALANRAALAAQRIGDAATAAEAMAVAERAAEVLTRAGRRARA
# B19: design_622_fcc41892-afde-4fb9-b6e8-b664fffd6a75_254_dldesign_0_cycle1_af2pred (protein)
# chain: VDPEAQAKAEAEKMLEETKKAAEESPELAAETLNKGMAEMVKLAQANPEANEIYMKYGIEAAKKASEYIKELQEKRA
# B20: design_622_fcc41892-afde-4fb9-b6e8-b664fffd6a75_256_dldesign_0_cycle1_af2pred (protein)
# chain: SAAAVAAAAAAASARQASAALEEALATGTPEEVLRAAETALKMAEVLAWAGEQSPAAQAALDALRAKAEAARKAVAAA
# B21: design_622_fcc41892-afde-4fb9-b6e8-b664fffd6a75_281_dldesign_0_cycle1_af2pred (protein)
# chain: MKEKEKKLVEEAEKLLKEAKALPATPEGAQQAVQYGQKAAELGKKIKEAGGTKEAAEKAYQYANEAFKIAAQLGAQAA
# B22: design_622_fcc41892-afde-4fb9-b6e8-b664fffd6a75_316_dldesign_0_cycle1_af2pred (protein)
# chain: DALKVIEEYTKKALENIEDRELAALYLANMGVKVAQLVGDGSIGALAMKAAAEAYKSSVEEAKKIIKETAEKIKKIVE
# B23: design_622_fcc41892-afde-4fb9-b6e8-b664fffd6a75_365_dldesign_0_cycle1_af2pred (protein)
# chain: AEAAKKNIEIAAKAGEAAVKNLKTMKPEDAKKLYEVVKDLAEYMKEQGKKAPEQAELAKEKAEKIEEEAKKALKEVEEKGKKA
# B24: design_622_fcc41892-afde-4fb9-b6e8-b664fffd6a75_393_dldesign_0_cycle1_af2pred (protein)
# chain: AAAEAAAKAAALKAKADAAAAKGEEYYAKGKEYAAKGDVEKASEYYLEAIKYYSEAAKYYAKVDPALADAAMKKAQEATKQMMALAK
# B25: design_622_fcc41892-afde-4fb9-b6e8-b664fffd6a75_413_dldesign_0_cycle1_af2pred (protein)
# chain: SEKEEASKKLKELEEEGNKAYEKGKAAAAAGDTGAAGAELVKIVKMSSEAYKLSKYIPEEGKKVSDELSAKAVELSKLLTA
# B26: design_622_fcc41892-afde-4fb9-b6e8-b664fffd6a75_572_dldesign_0_cycle1_af2pred (protein)
# chain: EEELKKAVEEAKKEAKKAIETATQAIKLAQNYPALQAMAQAVKDAAKKALEKAEKGDLETAKRELQALKANLQMAQLLLESAQAG
# B27: design_622_fcc41892-afde-4fb9-b6e8-b664fffd6a75_655_dldesign_0_cycle1_af2pred (protein)
# chain: SMEAAAREAGKAEAEKVFAEAKAEGLGLGEAAKRIHDIFSKVSKFNPEFGAIARNAALAELQKLALAADA
# B28: design_622_fcc41892-afde-4fb9-b6e8-b664fffd6a75_667_dldesign_0_cycle1_af2pred (protein)
# chain: SAEEAVRKGEELTREAIKLAEEAVKGTPEKAKKAVEEIVKKMAEAIKASPAYGLLIANQARAIYLEAGKEDEAKAVKEGYKKALELAA
# B29: design_622_fcc41892-afde-4fb9-b6e8-b664fffd6a75_786_dldesign_0_cycle1_af2pred (protein)
# chain: DLLAEALRLAERAVEALREDPEEGRRLLEELAELGRRALAEKGDGLAVLLGLAARRALRLLEEDPEEARDFLERAVAFVRAQS
# B30: design_622_fcc41892-afde-4fb9-b6e8-b664fffd6a75_788_dldesign_0_cycle1_af2pred (protein)
# chain: SAAAEQLTLAAVRALSASAVAAEDPASSEQLFAVARDIADAASPETRARGLAIVDAARARAAARRAARAAAA
# B31: design_622_fcc41892-afde-4fb9-b6e8-b664fffd6a75_876_dldesign_0_cycle1_af2pred (protein)
# chain: AEAERLRAGAESVLKMADVAYQAAKASAANPAAVAQAIASMTAAYKNAAELYREAGDEEKAKAALAKGDADVAAAKALAA
# B32: design_622_fcc41892-afde-4fb9-b6e8-b664fffd6a75_877_dldesign_0_cycle1_af2pred (protein)
# chain: SEEYRRRAEELERRAREAAEEARRAERAEELRRYAEELRRIANEAMRLAMEAAQAGGDPEVVVRAVEVAVEALRAAGEAYRRAEELE
# B33: design_622_fcc41892-afde-4fb9-b6e8-b664fffd6a75_1048_dldesign_0_cycle1_af2pred (protein)
# chain: NPAVERARNVAEYAKQLIDFATANPAVPQALVDAAKAVLEAATKAAKEAEEDPSKAPEVLKRADEALAQANAISAQAAKAATAA
# B34: design_622_fcc41892-afde-4fb9-b6e8-b664fffd6a75_1089_dldesign_0_cycle1_af2pred (protein)
# chain: AATKEEAQKAMVEASEVATELLRKAGEAYKAGDEELAEELRRAANELMRAMVQAAKDPAKGLEAVKKAVERGKELLKRAEEALKKA
# B35: design_622_fcc41892-afde-4fb9-b6e8-b664fffd6a75_1090_dldesign_0_cycle1_af2pred (protein)
# chain: AAALAEATAMQFVRQAKATTDPERKRALARGAALALQSVVSPEEAARKTAEMAEALGAPPEVIAAARALL
# B36: design_622_fcc41892-afde-4fb9-b6e8-b664fffd6a75_1097_dldesign_0_cycle1_af2pred (protein)
# chain: SASEVAIKGGTALVNGAARAGIERIRRAGGGEADVERVKKIAEEAKKKIKAAKADAAKIGAIASEAVEEIRKLTEEVEKKA
# B37: design_622_fcc41892-afde-4fb9-b6e8-b664fffd6a75_1277_dldesign_0_cycle1_af2pred (protein)
# chain: SEEIIKKAEEIKEKAEKLLKEAAKLTPEQQKAAIKEMSKNLGELTELAKTASPEELKVINEAMNAAAKASVALAAKAA
# B38: design_622_fcc41892-afde-4fb9-b6e8-b664fffd6a75_1349_dldesign_0_cycle1_af2pred (protein)
# chain: AEASQALARRFIDATLAQMLAQIAAASAEEARRIAEAGLKAIEVAAQALPAEERAARVAEARERGAAAIAAKE
# Biological target: CD276, Q5ZPR3
# Sequence (Q5ZPR3 whole entry): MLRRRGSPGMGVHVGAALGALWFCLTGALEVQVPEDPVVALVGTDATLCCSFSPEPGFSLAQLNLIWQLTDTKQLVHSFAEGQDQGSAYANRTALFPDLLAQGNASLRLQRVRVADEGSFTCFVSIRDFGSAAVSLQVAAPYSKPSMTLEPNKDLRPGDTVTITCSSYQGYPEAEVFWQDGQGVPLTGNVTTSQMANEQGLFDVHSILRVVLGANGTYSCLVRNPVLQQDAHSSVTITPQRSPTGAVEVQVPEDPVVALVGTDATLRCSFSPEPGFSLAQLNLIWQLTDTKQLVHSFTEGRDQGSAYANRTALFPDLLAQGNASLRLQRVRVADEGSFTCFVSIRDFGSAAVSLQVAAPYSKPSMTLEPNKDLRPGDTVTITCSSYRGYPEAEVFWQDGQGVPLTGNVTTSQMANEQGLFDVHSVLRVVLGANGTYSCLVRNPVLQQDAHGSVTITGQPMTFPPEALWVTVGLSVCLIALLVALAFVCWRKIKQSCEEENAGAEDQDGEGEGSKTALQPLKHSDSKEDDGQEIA
row,Binder,binding in a display sort
1,B1,not found (inactive)
2,B2,not found (inactive)
3,B3,not found (inactive)
4,B4,not found (inactive)
5,B5,not found (inactive)
6,B6,not found (inactive)
7,B7,not found (inactive)
8,B8,not found (inactive)
9,B9,not found (inactive)
10,B10,not found (inactive)
11,B11,not found (inactive)
12,B12,not found (inactive)
13,B13,not found (inactive)
14,B14,not found (inactive)
15,B15,not found (inactive)
16,B16,not found (inactive)
17,B17,not found (inactive)
18,B18,not found (inactive)
19,B19,not found (inactive)

row,Binder,binding in a display sort
1,B20,not found (inactive)
2,B21,not found (inactive)
3,B22,not found (inactive)
4,B23,not found (inactive)
5,B24,not found (inactive)
6,B25,not found (inactive)
7,B26,not found (inactive)
8,B27,not found (inactive)
9,B28,not found (inactive)
10,B29,not found (inactive)
11,B30,not found (inactive)
12,B31,not found (inactive)
13,B32,not found (inactive)
14,B33,not found (inactive)
15,B34,not found (inactive)
16,B35,not found (inactive)
17,B36,not found (inactive)
18,B37,not found (inactive)
19,B38,not found (inactive)
